The source made the active and inactive calls. How the source made its calls: active means hit-call score of the fitted dose curve at least 0.9, where 1 is the maximum; inactive means score below 0.9.
Each molecule was assayed on Glutamate-cysteine ligase regulatory (GCLM), GCLM (gene 2730) (assay: LTEA_HepaRG_GCLM: Life Technologies and Expression Analysis (LTEA) Assay for Glutamate-cysteine ligase regulatory (GCLM) using HepaRG (AID 2283500)). Conditions: mRNA level, 48 h; actives raise or lower the signal.
Method in brief: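 HepaRG, 48 h dosing, 100 uM top, half-log x8, 0.5% DMSO vehicle. Readout: GCLM mRNA by TaqMan qRT-PCR, housekeeping-normalized (ACTB/GAPDH/POLR2A). Curves fit bidirectionally vs DMSO baseline.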

Row | SMILES | AC50 | outcome
1 | CC[C@H](c1ccc(O)cc1)[C@@H](CC)c1ccc(O)cc1 | 70.2 µM (active) | 
2 | NC(=O)N1C(=O)C(C(=O)c2cc(Cl)cs2)c2cc(F)c(Cl)cc21 (configuration not stated) |  | inactive
3 | CN1CCC[C@H]1c1cccnc1 |  | inactive
4 | C#C[C@]1(O)CC[C@H]2[C@@H]3CCC4=CC(=O)CC[C@@H]4[C@H]3CC[C@@]21C |  | inactive
5 | COc1ccc([N+](=O)[O-])cc1N |  | inactive
6 | CCCCCCCCCCCCN1CCCC1=O |  | inactive
7 | O=C(OCCOCCOC(=O)c1ccccc1)c1ccccc1 |  | inactive
8 | Oc1cccc(O)c1 |  | inactive
9 | CCCCCCCCOC(=O)CCCCCCCCC(=O)OCCCCCCCC |  | inactive
10 | COCC(C)O (configuration not stated) |  | inactive
11 | OC1CCC(C2CCCCC2)CC1 (configuration not stated) |  | inactive
12 | O=C(O)c1ccccc1C(c1ccc(O)cc1)c1ccc(O)cc1 |  | inactive
13 | CCCCCCCCCCCCc1ccccc1S(=O)(=O)O | 50 µM (active) | 
14 | NC(=O)N(O)[C@@H]1C=C[C@H](Oc2cccc(Oc3ccc(F)cc3)c2)C1 | 50 µM (active) | 
15 | C=C(C)C(=O)OCCC(F)(F)C(F)(F)C(F)(F)C(F)(F)C(F)(F)C(F)(F)F |  | inactive
16 | c1ccc2c(c1)Cc1ccccc1-2 |  | inactive

Row | SMILES | AC50 | outcome
17 | COCC(C)OCC(C)O (configuration not stated) |  | inactive
18 | N#C[C@@H]1CC(F)(F)CN1C(=O)CNC1CC2CCC(C1)N2c1ncccn1 (some centres not stated) |  | inactive
19 | CCCOC(=O)c1ccc(O)cc1 |  | inactive
20 | CCCCC(CC)COC(=O)CCCCC(=O)OCC(CC)CCCC (configuration not stated) |  | inactive
21 | O=C(O)Cc1cc(I)c(Oc2cc(I)c(O)c(I)c2)c(I)c1 |  | inactive
22 | CCCCOCCO |  | inactive
23 | COC(=O)CCCCC(=O)OC |  | inactive
24 | CC(C)CCCCCCOC(=O)CCCCC(=O)OCCCCCCC(C)C |  | inactive
25 | O=c1c(-c2ccc(O)cc2)coc2cc(O)ccc12 |  | inactive
26 | CCCCCCC(=O)O |  | inactive
27 | CC1=C(/C=C/C(C)=C/C=C/C(C)=C/C(=O)O)C(C)(C)CCC1 | 25.8 µM (active) | 
28 | CC#C[C@]1(O)CC[C@H]2[C@@H]3CCC4=CC(=O)CCC4=C3[C@@H](c3ccc(N(C)C)cc3)C[C@@]21C | 31.6 µM (active) | 
29 | CC(=O)CC(C)(C)O |  | inactive
30 | CC(C)(C)CC(C)(C)c1ccc(O)c(-n2nc3ccccc3n2)c1 |  | inactive
31 | CCC(C)(C)C1CCC(O)CC1 (configuration not stated) |  | inactive

Each molecule was assayed on Glutathione S-transferase M3 (GSTM3), GSTM3 (gene 2947) (assay: LTEA_HepaRG_GSTM3: Life Technologies and Expression Analysis (LTEA) Assay for Glutathione S-transferase M3 (GSTM3) using HepaRG (AID 2283501)). Conditions: mRNA level, 48 h; actives raise or lower the signal.
Method in brief: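 GSTM3 transcript levels came from Fluidigm TaqMan qRT-PCR normalized to three housekeeping genes, fitted in both directions against DMSO. HepaRG cultures received chemicals for 48 h in serum-free induction medium (0.5% DMSO), 8 half-log concentrations up to 100 uM, duplicate.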

Row | SMILES | outcome | AC50
32 | CC[C@H](c1ccc(O)cc1)[C@@H](CC)c1ccc(O)cc1 | inactive | 
33 | NC(=O)N1C(=O)C(C(=O)c2cc(Cl)cs2)c2cc(F)c(Cl)cc21 (configuration not stated) | inactive | 
34 | CN1CCC[C@H]1c1cccnc1 | inactive | 
35 | C#C[C@]1(O)CC[C@H]2[C@@H]3CCC4=CC(=O)CC[C@@H]4[C@H]3CC[C@@]21C | inactive | 
36 | COc1ccc([N+](=O)[O-])cc1N | inactive | 
37 | CCCCCCCCCCCCN1CCCC1=O | inactive | 
38 | O=C(OCCOCCOC(=O)c1ccccc1)c1ccccc1 | inactive | 
39 | Oc1cccc(O)c1 | inactive | 
40 | CCCCCCCCOC(=O)CCCCCCCCC(=O)OCCCCCCCC | inactive | 
41 | COCC(C)O (configuration not stated) | inactive | 
42 | OC1CCC(C2CCCCC2)CC1 (configuration not stated) | inactive | 
43 | O=C(O)c1ccccc1C(c1ccc(O)cc1)c1ccc(O)cc1 | inactive | 
44 | CCCCCCCCCCCCc1ccccc1S(=O)(=O)O | inactive | 
45 | NC(=O)N(O)[C@@H]1C=C[C@H](Oc2cccc(Oc3ccc(F)cc3)c2)C1 | inactive | 
46 | C=C(C)C(=O)OCCC(F)(F)C(F)(F)C(F)(F)C(F)(F)C(F)(F)C(F)(F)F | inactive | 
47 | c1ccc2c(c1)Cc1ccccc1-2 | inactive | 

Row | SMILES | outcome | AC50
48 | COCC(C)OCC(C)O (configuration not stated) | inactive | 
49 | N#C[C@@H]1CC(F)(F)CN1C(=O)CNC1CC2CCC(C1)N2c1ncccn1 (some centres not stated) | inactive | 
50 | CCCOC(=O)c1ccc(O)cc1 | inactive | 
51 | CCCCC(CC)COC(=O)CCCCC(=O)OCC(CC)CCCC (configuration not stated) | inactive | 
52 | O=C(O)Cc1cc(I)c(Oc2cc(I)c(O)c(I)c2)c(I)c1 |  | 33.5 µM (active)
53 | CCCCOCCO | inactive | 
54 | COC(=O)CCCCC(=O)OC | inactive | 
55 | CC(C)CCCCCCOC(=O)CCCCC(=O)OCCCCCCC(C)C | inactive | 
56 | O=c1c(-c2ccc(O)cc2)coc2cc(O)ccc12 | inactive | 
57 | CCCCCCC(=O)O | inactive | 
58 | CC1=C(/C=C/C(C)=C/C=C/C(C)=C/C(=O)O)C(C)(C)CCC1 | inactive | 
59 | CC#C[C@]1(O)CC[C@H]2[C@@H]3CCC4=CC(=O)CCC4=C3[C@@H](c3ccc(N(C)C)cc3)C[C@@]21C | inactive | 
60 | CC(=O)CC(C)(C)O | inactive | 
61 | CC(C)(C)CC(C)(C)c1ccc(O)c(-n2nc3ccccc3n2)c1 | inactive | 
62 | CCC(C)(C)C1CCC(O)CC1 (configuration not stated) | inactive | 

The molecules below were run on Heat shock 70 kDa protein 1 (HSPA1A), gene 3303 (assay: LTEA_HepaRG_HSPA1A: Life Technologies and Expression Analysis (LTEA) Assay for Heat shock 70 kDa protein 1 (HSPA1A) using HepaRG (AID 2283502)). Conditions: mRNA level, 48 h; actives raise or lower the signal.
Method in brief: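 HepaRG, 48 h exposure, 8-pt half-log CRC from 100 uM in 0.5% DMSO, duplicates. Readout: TaqMan qRT-PCR of HSPA1A mRNA, housekeeping-normalized (ACTB/GAPDH/POLR2A). Bidirectional fit vs 0.5% DMSO baseline.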

Row | SMILES | AC50 | outcome
63 | CC[C@H](c1ccc(O)cc1)[C@@H](CC)c1ccc(O)cc1 | 94.4 µM (active) | 
64 | NC(=O)N1C(=O)C(C(=O)c2cc(Cl)cs2)c2cc(F)c(Cl)cc21 (configuration not stated) | 72.3 µM (active) | 
65 | CN1CCC[C@H]1c1cccnc1 |  | inactive
66 | C#C[C@]1(O)CC[C@H]2[C@@H]3CCC4=CC(=O)CC[C@@H]4[C@H]3CC[C@@]21C |  | inactive
67 | COc1ccc([N+](=O)[O-])cc1N |  | inactive
68 | CCCCCCCCCCCCN1CCCC1=O |  | inactive
69 | O=C(OCCOCCOC(=O)c1ccccc1)c1ccccc1 |  | inactive
70 | Oc1cccc(O)c1 |  | inactive
71 | CCCCCCCCOC(=O)CCCCCCCCC(=O)OCCCCCCCC |  | inactive
72 | COCC(C)O (configuration not stated) |  | inactive
73 | OC1CCC(C2CCCCC2)CC1 (configuration not stated) |  | inactive
74 | O=C(O)c1ccccc1C(c1ccc(O)cc1)c1ccc(O)cc1 |  | inactive
75 | CCCCCCCCCCCCc1ccccc1S(=O)(=O)O | 13 µM (active) | 
76 | NC(=O)N(O)[C@@H]1C=C[C@H](Oc2cccc(Oc3ccc(F)cc3)c2)C1 | 82.6 µM (active) | 
77 | C=C(C)C(=O)OCCC(F)(F)C(F)(F)C(F)(F)C(F)(F)C(F)(F)C(F)(F)F |  | inactive
78 | c1ccc2c(c1)Cc1ccccc1-2 |  | inactive
79 | COCC(C)OCC(C)O (configuration not stated) |  | inactive
80 | N#C[C@@H]1CC(F)(F)CN1C(=O)CNC1CC2CCC(C1)N2c1ncccn1 (some centres not stated) |  | inactive
81 | CCCOC(=O)c1ccc(O)cc1 |  | inactive
82 | CCCCC(CC)COC(=O)CCCCC(=O)OCC(CC)CCCC (configuration not stated) |  | inactive
83 | O=C(O)Cc1cc(I)c(Oc2cc(I)c(O)c(I)c2)c(I)c1 | 54 µM (active) | 
84 | CCCCOCCO |  | inactive
85 | COC(=O)CCCCC(=O)OC |  | inactive
86 | CC(C)CCCCCCOC(=O)CCCCC(=O)OCCCCCCC(C)C |  | inactive
87 | O=c1c(-c2ccc(O)cc2)coc2cc(O)ccc12 |  | inactive
88 | CCCCCCC(=O)O |  | inactive
89 | CC#C[C@]1(O)CC[C@H]2[C@@H]3CCC4=CC(=O)CCC4=C3[C@@H](c3ccc(N(C)C)cc3)C[C@@]21C |  | inactive
90 | CC(=O)CC(C)(C)O |  | inactive
91 | CC(C)(C)CC(C)(C)c1ccc(O)c(-n2nc3ccccc3n2)c1 | 72.7 µM (active) | 
92 | CCC(C)(C)C1CCC(O)CC1 (configuration not stated) |  | inactive

Reference: PubChem BioAssay (EPA / NIEHS)
